# Bioassay records from PubChem.
# Hits are enriched below; roughly 32% of the tested compounds scored in any of these assays.
# PostGolgi yeast = phenotypic screen on post-Golgi transport, primary screen | post-Golgi transport phenotypic cell assay | inhibition, % at 10 µM | 98,000 compounds, 0.9% hits;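 note: yeast cells grown in 1536-well plates; yeast grown about 18 h at 30C before absorbance read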
# CYP2C9 act = human CYP2C9 activators, primary screen, biochemical, luminescence; recombinant CYP2C9, luciferin-H conversion; active compounds read high; factor 1 = untreated enzyme, 0 = blocked; activation factor at 5 µM; 96,000 compounds, 1.4% hits;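 active = activation factor of 2 or more for CYP2C9 at a 5 µM dose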
# PostGolgi ctrl = growth inhibition of yeast control strain, primary screen, counter-screen for post-Golgi transport modulator project | AID 738, 2007 | efflux-deficient yeast background strain, growth absorbance A615, 16 h | 98,000 compounds, 5% hits | inhibition, % at 10 µM
# CYP2C19 inhib = blockers of cytochrome P450 2C19 activity – biochemical, luminescence, ADME assay, primary screen | CYP2C19 Supersomes, luciferin-H EGE luminescence, 30 min | inhibition, % at 5 µM | 96,000 compounds, 21% hits | AID 778, 2007;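 active = CYP2C19 inhibition above a set limit at 5 µM in the primary screen, cut at about 50% in these data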
# Target sequence (P33261 whole entry, looked up): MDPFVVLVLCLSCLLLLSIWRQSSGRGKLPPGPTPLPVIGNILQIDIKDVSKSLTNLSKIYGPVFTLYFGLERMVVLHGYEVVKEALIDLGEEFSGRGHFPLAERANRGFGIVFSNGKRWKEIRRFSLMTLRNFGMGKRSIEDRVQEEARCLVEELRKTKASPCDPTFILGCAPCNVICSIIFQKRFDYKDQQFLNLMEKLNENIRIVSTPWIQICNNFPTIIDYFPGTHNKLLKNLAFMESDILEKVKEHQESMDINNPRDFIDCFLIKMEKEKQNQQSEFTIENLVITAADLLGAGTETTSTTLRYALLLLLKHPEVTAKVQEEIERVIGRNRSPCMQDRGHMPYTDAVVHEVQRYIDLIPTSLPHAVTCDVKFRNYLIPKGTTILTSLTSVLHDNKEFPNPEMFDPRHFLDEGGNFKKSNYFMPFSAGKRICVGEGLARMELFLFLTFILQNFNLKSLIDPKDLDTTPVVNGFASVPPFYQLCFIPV
# CYP2C19 act = human CYP2C19 activators, primary screen, biochemical, luminescence | 96,000 tested, under 10 active | activation factor at 5 µM | recombinant CYP2C19, luciferin-H EGE luminescence; active compounds read high; 0 = fully inhibited enzyme, 1 = untreated enzyme | Cytochrome P450 2C19 (Homo sapiens), P33261;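 active = activation factor of at least 2 at 5 µM in the primary screen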
# CYP2C9 inhib = blockers of cytochrome P450 2C9 activity – biochemical, luminescence, ADME assay, primary screen. AID 777, 2007. 96,000 compounds, 20% hits. P11712. inhibition, % at 5 µM. CYP2C9 Supersomes, luciferin-H conversion;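 active = blocking of liver enzyme CYP2C9 beyond about 50% at 5 µM, limit read from the data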
# A number is an active result; . = inactive; / = no result shown. Cut-off read from the data, not from the text of the source, unless noted: active = inhibition above about 30%; inactive = the rest.
SMILES,PostGolgi yeast,CYP2C9 act,PostGolgi ctrl,CYP2C19 inhib,CYP2C19 act,CYP2C9 inhib
CC(C)C1Cc2c(sc3c2c(=O)n(Cc2ccccc2)c2nncn32)CO1 (stereo not given),.,.,42.8,.,.,.
CC(C)c1ccc(OCc2nc(-c3ccccn3)no2)c(Br)c1,.,.,38,.,.,.
COc1ccccc1N1CCN(C(=O)CCCCn2c(=O)[nH]c3ccsc3c2=O)CC1,.,.,.,.,.,.
CC(C)CCn1c(N)c(S(=O)(=O)c2cccs2)c2nc3ccccc3nc21,.,.,.,.,.,84.8
CC(=O)N(/N=C1\Sc2ccccc2C1=O)c1ccc(C)cc1C,.,.,48,.,.,.
CCOC(=O)c1c(C)[nH]c(C(=O)OCC(=O)Nc2cc(C)ccc2OC)c1C,.,.,.,.,.,.
CC(=O)N(Cc1ccccc1)c1ncc2c(n1)c(=O)c(C#N)c1ccccn12,.,.,.,.,.,.
CC(C)C(NC(=O)C1CCCCC1)C(=O)NC1=NCCS1 (stereo not given),.,.,.,.,.,.
CCOC(=O)N1CCN(C2OC(=O)c3ccccc32)CC1 (stereo not given),.,.,.,.,.,.
Brc1ccc(CSc2nnc(-c3cnccn3)n2Cc2ccco2)cc1,.,.,38,.,.,.
CC1Cc2ccccc2N1C(=O)CSc1nc2ccccc2n1CC(=O)N1CCOCC1 (stereo not given),.,.,.,.,.,.
O=S(=O)(C=C(c1ccccc1)c1ccccc1)c1ccccc1,.,.,36,66,.,.
O=C1CC(C(=O)N2CCOCC2)C2(CCCCC2)O1 (stereo not given),.,.,.,.,.,.
COCCNC(=O)Nc1ccc2nc(-c3cccs3)c(-c3cccs3)nc2c1,.,.,.,.,.,51.9
COc1ccc(NC(=O)c2c(NC(=O)CNCc3ccco3)sc3c2CCC3)cc1,.,.,.,63,.,93
Clc1ccc(SCc2cn3ccsc3n2)cc1,.,.,.,53,.,.
Cc1ccc2c(CSc3nnc(C4CC4)n3N)cc(=O)oc2c1C,.,.,.,.,.,.
CC(C)C(=O)Nc1cc(C(F)(F)F)ccc1N1CCOCC1,.,.,.,.,.,.
Cc1ccc(/C=C/C(=O)c2c(C)cc(C)[nH]c2=O)cc1,.,.,.,89,.,.
CCOc1ccc(N2CC(C(=O)Nc3ccc(S(=O)(=O)N4CCOCC4)cc3)CC2=O)cc1 (stereo not given),.,.,.,.,.,57
COc1ccc(CCNC(=O)C2CCN(S(=O)(=O)c3ccc(OC)c(OC)c3)CC2)cc1,.,.,.,.,.,.
Cc1ccc(CCNC(=O)C2CCN(C(=O)N(C)C)CC2)cc1,.,.,.,.,.,.
COc1ccc(S(=O)(=O)N2CCN(CC(=O)Nc3ccc(F)c(F)c3)CC2)cc1,.,2.2,.,69.5,.,.
C=CCn1c(SCC(=O)N2CCN(c3ccc(F)cc3)CC2)nnc1-c1cccs1,.,.,.,65.0,.,.
Cc1cccc(N(C(=O)CNC(=O)c2ccco2)C(C(=O)NC2CCCC2)c2cccnc2)c1 (stereo not given),.,.,.,.,.,.
SMILES,PostGolgi yeast,CYP2C9 act,PostGolgi ctrl,CYP2C19 inhib,CYP2C19 act,CYP2C9 inhib
CCOC(=O)c1sc(C)c2c1NC(C)(c1cccs1)NC2=O (stereo not given),.,.,.,.,.,63
O=C(NCCO)c1cccc(Cl)c1,.,.,.,.,.,.
CCOC(=O)c1ccc(N2Cc3ccccc3C2=N)cc1,.,.,.,.,.,85
Cc1ccc(N2CC(C(=O)N3CCN(C(=O)c4ccco4)CC3)CC2=O)cc1 (stereo not given),.,.,.,.,.,.
COc1ccc(C(C)(C)C)cc1NC(=O)c1cncc(Br)c1,.,.,.,.,.,.
COC(=O)C1C(c2ccccc2)C(C(=O)N2CCOCC2)C1c1ccccc1 (stereo not given),.,.,.,84,.,.
CSC1=NC(NCCCO)c2c(sc3c2CC(C)(C)OC3)N1 (stereo not given),.,.,.,.,.,.
COc1ccc(-c2oc3ncn(CCN4CCOCC4)c(=N)c3c2-c2ccc(OC)cc2)cc1,.,.,.,62.8,.,.
Cc1noc(C)c1COC(=O)Cc1ccc(Cl)c(Cl)c1,.,.,.,.,.,.
COC(=O)c1cc(C#N)c(NCc2ccc(Cl)cc2Cl)nc1C,.,.,.,.,.,.
CCCC(c1nnnn1C1CCCC1)N1CCN(c2ccccc2F)CC1 (stereo not given),.,.,67,80,.,97
COc1cc(NC(=O)c2c3c(nc4ccccc24)CCC3)cc(OC)c1,.,.,.,.,.,.
Cc1ccc(NC(=O)NC(=O)CN2C(=O)NC3(CCc4ccccc43)C2=O)c(C)c1 (stereo not given),.,.,.,.,.,.
N#CC1=C(N)C(C#N)(C#N)[C@H](c2ccncc2)[C@H]2CC3(CC=C12)OCCO3,.,.,.,50.8,.,71.3
Cc1cccc(/C=N\NC(=O)c2sccc2-n2cccc2)c1,.,.,.,.,.,.
COc1cccc2c1OC[C@@H](CO)[C@H]2N(C)C(=O)Nc1ccc(Cl)cc1,.,.,.,.,.,.
COc1ccccc1NC(=O)c1ccc(N)cc1,.,4.1,.,.,.,.
COc1ccc(C(=O)N(CC2CCCO2)C(C(=O)NC2CCCC2)c2ccc(C)cc2)cc1OC (stereo not given),.,.,.,.,.,.
O=C(N/N=C\c1ccc(-c2ccccc2[N+](=O)[O-])o1)C1COc2cc3ccccc3cc2O1 (stereo not given),.,.,.,.,.,53
COc1ccnc(NCc2cccnc2)c1C#N,.,.,.,.,.,.
CC1CCCCN1S(=O)(=O)c1ccc(NC(=O)c2ccco2)cc1 (stereo not given),.,.,.,59,.,72
O=C(C1Cc2ccccc2CN1S(=O)(=O)c1cccs1)N1CCCCCC1 (stereo not given),.,.,.,82,.,.
O=S(=O)(Nc1ccncc1Cl)c1ccccc1,.,.,.,.,.,70.3
Cn1c(C(=O)Nc2ccccc2)cc2sccc21,.,.,.,.,.,.
Nc1ccc(N2CCCCCC2)cc1,.,.,.,64,.,.
CS(=O)(=O)N(CC(=O)N1CCN(c2ccccc2)CC1)Cc1ccc(Cl)cc1,.,.,.,.,.,.
CCCCNS(=O)(=O)c1ccc(OC)c(Cl)c1Cl,.,.,.,52,.,.
CN(c1ccc(C(=O)Nc2ccccc2Sc2ccccc2)cc1)S(C)(=O)=O,.,.,.,.,.,.
